Assay results published in PubChem BioAssay (NCATS).
Results filed as inconclusive are left out. Unmarked numbers belong to inactive results. The source made the active and inactive calls. Calls follow the shape of the dose curve; as a rule, active = well fitted curve in the direction sought with a large enough effect; inconclusive = small, poorly fitted or top-dose-only effect, or another doubt; inactive = no such curve, though single readings can be large; an effect the other way counts as inactive or inconclusive.

test system: Zika virus NS2B-NS3 protease; experiment: Primary screen GU AMC qHTS for Zika virus inhibitors (AID 1347154); conditions: Zika NS2B-NS3 unlinked protease, AMC fluorogenic substrate; series mostly up to 54.1 µM; activity change, negative = inhibition: at the top concentration;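 also: 0% = no-inhibitor control and -100% = no-enzyme control; nearly all actives have a fitted effect of over 70% in size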
Method in brief: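 Unlinked Zika NS2B hydrophilic domain–NS3 protease complex at 25 nM in 10 mM Tris-HCl pH 8.0, 0.01% Tween 20, with an AMC peptide substrate. Fluorescence change (340/450 nm) over 15 min at room temperature, normalized to controls, fitted to 4-parameter Hill.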

Row | Structure (SMILES) | activity change, negative = inhibition | Potency
1 | O=C(N/N=C\c1ccccc1O)c1ccccc1O | -0.948% | 
2 | COc1ccccc1N1CCN(C[C@@H](C(=O)NC(C)(C)C)c2ccccc2)CC1 | -5.16% | 
3 | OC[C@@H](O)COc1cccc2ccccc12 | 4.26% | 
4 | O=C(c1ccc2c(c1)OCO2)N1CCCCC1 | 5.07% | 
5 | CC(C)(C)Cn1nc(-c2ccc(Cl)cc2)c2c(N)ncnc21 | 6.73% | 
6 | Fc1ccc([C@H]2CCNC[C@H]2COc2ccc3c(c2)OCO3)cc1 | 14.1% | 
7 | CCCn1c(=O)c2[nH]c(-c3ccccc3)nc2n(CCC)c1=O |  | inactive
8 | C[C@H](O)CO[C@H]1[C@H]2O[C@H]3[C@H](O)[C@@H](O)[C@@H](O[C@H]4[C@H](O)[C@@H](O)[C@@H](O[C@H]5[C@H](O)[C@@H](O)[C@@H](O[C@H]6[C@H](O)[C@@H](OC[C@H](C)O)[C@@H](O[C@H]7[C@H](O)[C@@H](OC[C@H](C)O)[C@@H](O[C@H]8[C@H](O)[C@@H](O)[C@@H](O[C@@H]([C@@H]1O)[C@@H](CO)O2)O[C@@H]8CO)O[C@@H]7CO)O[C@@H]6CO)O[C@@H]5CO)O[C@@H]4CO)O[C@@H]3CO | 8.62% | 
9 | C#CCCCCCCCCCCCCCCCC(=O)O |  | inactive
10 | C[C@@H]1c2ccccc2CN1CC1=NCCN1 | 3.32% | 
11 | Cc1cc(Cn2cnc3c2C[C@@H](C(=O)O)N(C(=O)C(c2ccccc2)c2ccccc2)C3)ccc1N(C)C | 4.95% | 
12 | COc1cc(OC)c(C(=O)CCCCN2CCC3(CC2)NC(=O)NC3=O)cc1NS(=O)(=O)c1ccc(C(F)(F)F)cc1 |  | inactive
13 | O=C1C(=O)N(Cc2ccc(Cl)c(Cl)c2)c2ccccc21 | 12.8% | 
14 | CCCn1c(=O)[nH]c2nc(-c3ccc(S(=O)(=O)O)cc3)[nH]c2c1=O | 4.8% | 
15 | COCCNC(=O)COc1ccc(OCCNC[C@@H](O)COc2ccccc2)cc1 | 5.69% | 
16 | CCOC(OCC)P(=O)(O)CCCNCc1ccc(Cl)c(Cl)c1 |  | inactive
17 | CCCCC(=O)NCCc1c(Cc2ccccc2)[nH]c2ccccc12 |  | inactive
18 | C[C@@H]1Nc2ccc(Cl)cc2S(=O)(=O)N1 | -10.2% | 
19 | CSc1nc(NC2CCCC2)c([N+](=O)[O-])c(NC2CCCC2)n1 | 13.7% | 
20 | NCCCNCCCCN(CCCN)/[N+]([O-])=N/O | 7.3% | 

Row | Structure (SMILES) | activity change, negative = inhibition | Potency
21 | CCCCCCCC(=O)O[C@H](CC(=O)O)C[N+](C)(C)C | 10.7% | 
22 | COC(=O)/C=C\c1cc(O)ccc1O | 4.86% | 
23 | CCCCCCCCCCCCC(=O)N1CCCC[C@H]1CNC(=O)[C@@H](N)CCCCN | 8.2% | 
24 | CCOC(=O)C1=C(C)NC(c2ccccc2)=C(C(=O)OCc2ccc([N+](=O)[O-])cc2)[C@@H]1C#Cc1ccccc1 | -3.77% | 
25 | CC[C@]1(O)C[C@@H]2CN(CCc3c([nH]c4ccccc34)[C@](C(=O)OC)(c3cc4c(cc3OC)N(C=O)[C@H]3[C@@](O)(C(=O)OC)[C@H](C(=O)OC)[C@@]5(CC)C=CCN6CC[C@]43[C@H]65)C2)C1 | 11.1% | 
26 | CC(=O)[C@H](CC(C)C)NC(=O)[C@@H](CC(C)C)NC(=O)[C@H](CC(C)C)NC(=O)OCc1ccccc1 | -7.12% | 
27 | NS(=O)(=O)c1cccc2c1c([N+](=O)[O-])cc1[nH]c(=O)c(=O)[nH]c12 | -6.41% | 
28 | CC(=O)OCCNC(=O)c1cccnc1 | 7.47% | 
29 | c1ccc2cc(C3=NCCN3)ncc2c1 | -8.94% | 
30 | CS(=O)(=O)Nc1ccc([N+](=O)[O-])cc1OC1CCCCC1 |  | inactive
31 | COc1cccc(C=NC=Nc2cccc(OC)c2)c1 | 19.9% | 
32 | CC#CCOC(=O)C1=CCCN(C)C1 |  | inactive
33 | NCCCCNS(=O)(=O)c1ccc2c(Cl)cccc2c1 | 15.7% | 
34 | C[C@](O)(C(=O)Nc1ccc(S(=O)(=O)c2ccccc2)cc1)C(F)(F)F | 1.9% | 
35 | CCCCC#Cc1nc(NC)c2ncn([C@@H]3O[C@@H](CO)[C@H](O)[C@H]3O)c2n1 | -1.68% | 
36 | O=C(O)CC/C=C\C[C@@H]1CO[C@H](c2ccccc2Cl)O[C@@H]1c1ccccc1O | -4.34% | 
37 | Cc1ccc(-c2nn(CC(C)(C)C)c3ncnc(N)c23)cc1 | 2.68% | 
38 | Cc1noc(NS(=O)(=O)c2cccc3c(N(C)C)cccc23)c1C | 8.29% | 
39 | CCCCC[C@H](O)/C=C/[C@H]1C=CC(=O)[C@@H]1C/C=C\CCCC(=O)O | 7.12% [at 6.83 µM] | 
40 | O=c1nc2ccccc2c2n1C[C@H](CN1CCN(c3ccccc3)CC1)N2 | 4.35% | 

test system: not listed separately; experiment: Primary qHTS for small molecule stabilizers of the endoplasmic reticulum resident proteome: Secreted ER Calcium Modulated Protein (SERCaMP) assay (AID 1508630); conditions: SH-SY5Y GLuc-SERCaMP (Gaussia luciferase released on ER calcium loss) secretion, thapsigargin, luminescence; series mostly up to 38.4 µM; activity change, negative = inhibition: at the top concentration; also: % is scaled to controls: 0 for no effect and ±100 for the full control effect
Method in brief: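 The SH-SY5Y reporter protocol was run at 3 concentrations up to 38.3 uM (primary) or 11 concentrations (follow-up): 16 h compound, 100 nM thapsigargin for 4 h, then extracellular luciferase luminescence.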

Row | Structure (SMILES) | activity change, negative = inhibition | Potency
41 | O=C(N/N=C\c1ccccc1O)c1ccccc1O | -23.6% | 
42 | COc1ccccc1N1CCN(C[C@@H](C(=O)NC(C)(C)C)c2ccccc2)CC1 | 11.9% | 
43 | OC[C@@H](O)COc1cccc2ccccc12 | 27.1% | 
44 | O=C(c1ccc2c(c1)OCO2)N1CCCCC1 | -37.1% | 
45 | CC(C)(C)Cn1nc(-c2ccc(Cl)cc2)c2c(N)ncnc21 | -7.15% | 
46 | Fc1ccc([C@H]2CCNC[C@H]2COc2ccc3c(c2)OCO3)cc1 | 241% | 
47 | CCCn1c(=O)c2[nH]c(-c3ccccc3)nc2n(CCC)c1=O |  | inactive
48 | C[C@H](O)CO[C@H]1[C@H]2O[C@H]3[C@H](O)[C@@H](O)[C@@H](O[C@H]4[C@H](O)[C@@H](O)[C@@H](O[C@H]5[C@H](O)[C@@H](O)[C@@H](O[C@H]6[C@H](O)[C@@H](OC[C@H](C)O)[C@@H](O[C@H]7[C@H](O)[C@@H](OC[C@H](C)O)[C@@H](O[C@H]8[C@H](O)[C@@H](O)[C@@H](O[C@@H]([C@@H]1O)[C@@H](CO)O2)O[C@@H]8CO)O[C@@H]7CO)O[C@@H]6CO)O[C@@H]5CO)O[C@@H]4CO)O[C@@H]3CO | -25.5% | 
49 | C#CCCCCCCCCCCCCCCCC(=O)O |  | inactive
50 | C[C@@H]1c2ccccc2CN1CC1=NCCN1 | -8.98% | 
51 | Cc1cc(Cn2cnc3c2C[C@@H](C(=O)O)N(C(=O)C(c2ccccc2)c2ccccc2)C3)ccc1N(C)C | -28% | 
52 | COc1cc(OC)c(C(=O)CCCCN2CCC3(CC2)NC(=O)NC3=O)cc1NS(=O)(=O)c1ccc(C(F)(F)F)cc1 |  | inactive
53 | O=C1C(=O)N(Cc2ccc(Cl)c(Cl)c2)c2ccccc21 | 14.3% | 
54 | CCCn1c(=O)[nH]c2nc(-c3ccc(S(=O)(=O)O)cc3)[nH]c2c1=O | 8.61% | 
55 | COCCNC(=O)COc1ccc(OCCNC[C@@H](O)COc2ccccc2)cc1 | -14.5% | 
56 | CCOC(OCC)P(=O)(O)CCCNCc1ccc(Cl)c(Cl)c1 |  | inactive
57 | CCCCC(=O)NCCc1c(Cc2ccccc2)[nH]c2ccccc12 |  | inactive
58 | C[C@@H]1Nc2ccc(Cl)cc2S(=O)(=O)N1 | -13.8% | 
59 | CSc1nc(NC2CCCC2)c([N+](=O)[O-])c(NC2CCCC2)n1 | -22.9% | 
60 | NCCCNCCCCN(CCCN)/[N+]([O-])=N/O | 46.2% | 

Row | Structure (SMILES) | activity change, negative = inhibition | Potency
61 | CCCCCCCC(=O)O[C@H](CC(=O)O)C[N+](C)(C)C | -25.2% | 
62 | COC(=O)/C=C\c1cc(O)ccc1O | 22.1% | 
63 | CCCCCCCCCCCCC(=O)N1CCCC[C@H]1CNC(=O)[C@@H](N)CCCCN | -28.2% | 
64 | CCOC(=O)C1=C(C)NC(c2ccccc2)=C(C(=O)OCc2ccc([N+](=O)[O-])cc2)[C@@H]1C#Cc1ccccc1 | -8.54% | 
65 | CC[C@]1(O)C[C@@H]2CN(CCc3c([nH]c4ccccc34)[C@](C(=O)OC)(c3cc4c(cc3OC)N(C=O)[C@H]3[C@@](O)(C(=O)OC)[C@H](C(=O)OC)[C@@]5(CC)C=CCN6CC[C@]43[C@H]65)C2)C1 | 52.9% | 
66 | CC(=O)[C@H](CC(C)C)NC(=O)[C@@H](CC(C)C)NC(=O)[C@H](CC(C)C)NC(=O)OCc1ccccc1 | 8.44% | 
67 | NS(=O)(=O)c1cccc2c1c([N+](=O)[O-])cc1[nH]c(=O)c(=O)[nH]c12 | -6.91% | 
68 | CC(=O)OCCNC(=O)c1cccnc1 | -25.2% | 
69 | c1ccc2cc(C3=NCCN3)ncc2c1 | -1.47% | 
70 | CS(=O)(=O)Nc1ccc([N+](=O)[O-])cc1OC1CCCCC1 | 25.9% [at 76.3 µM] | 
71 | COc1cccc(C=NC=Nc2cccc(OC)c2)c1 | -21.7% | 
72 | CC#CCOC(=O)C1=CCCN(C)C1 |  | inactive
73 | NCCCCNS(=O)(=O)c1ccc2c(Cl)cccc2c1 | 12.1% | 
74 | C[C@](O)(C(=O)Nc1ccc(S(=O)(=O)c2ccccc2)cc1)C(F)(F)F | -18.4% | 
75 | CCCCC#Cc1nc(NC)c2ncn([C@@H]3O[C@@H](CO)[C@H](O)[C@H]3O)c2n1 | -19.3% | 
76 | O=C(O)CC/C=C\C[C@@H]1CO[C@H](c2ccccc2Cl)O[C@@H]1c1ccccc1O | -28.7% | 
77 | Cc1ccc(-c2nn(CC(C)(C)C)c3ncnc(N)c23)cc1 | 8.47% | 
78 | Cc1noc(NS(=O)(=O)c2cccc3c(N(C)C)cccc23)c1C | -18.5% | 
79 | CCCCC[C@H](O)/C=C/[C@H]1C=CC(=O)[C@@H]1C/C=C\CCCC(=O)O | -13.8% [at 3.88 µM] | 
80 | O=c1nc2ccccc2c2n1C[C@H](CN1CCN(c3ccccc3)CC1)N2 | 10% | 
